Bioassay records deposited in PubChem BioAssay by National Center for Advancing Translational Sciences (NCATS).
In the library only some 9.2% were active in any assay of this set; here they are far more common.
LMNA splice mod = LMNA splicing modulation | Potency, µM (top dose mostly 46.1 µM), inactives show top-dose ratio change, negative = inhibition, most hits filed as inhibitors | HeLa LMNA splicing GFP/RFP minigene ratio, 48 h | 0.01% of 200,000 active | AID 1487; active = well fitted inhibition curve with a large enough effect in the signal ratio, with a control signal flat, not every such curve was filed as active; inconclusive = small, poorly fitted or top-dose-only effect, or effect the other way, or a change in a side signal; the % refers to the signal ratio; also: % is scaled to controls: 0 for no effect and ±100 for the full control effect
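S3 HeLa stable clones carrying a lamin A-EGFP splicing minigene plus DsRed2 were seeded at 600 cells/well in Opti-MEM with 2% FBS, pin-dosed and incubated 48 h at 37°C. Acumen cytometry (488 nm) gave the GFP/RFP total-intensity ratio.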
HTT aggregate = mutant huntingtin aggregation inhibition; PC12 HttQ103-GFP aggregates, Acumen cytometry, 40 h; Potency, µM (doses to about 46.1 µM), inactives show at the top dose activity change, negative = inhibition, most hits filed as inhibitors; 1.1% of 220,000 active; AID 1688; active = well fitted curve in the direction sought with a large enough effect; inconclusive = small, poorly fitted or top-dose-only effect, or another doubt; inactive = no such curve, though single readings can be large; an effect the other way counts as inactive or inconclusive; also: % is scaled to controls: 0 for no effect and ±100 for the full control effect; nearly all actives have a fitted effect of over 60% in size
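PC12/HTTQ103-GFP, ecdysone-inducible; teb 100 nM; cpd qHTS titration; GFP aggregates read on laser cytometer, Ex 488/Em 500-530 nm.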
JMJD2E inh = JMJD2E (human) inhibition; B2RXH2; JMJD2E catalytic domain, FDH-coupled NADH fluorescence (FDH is formaldehyde dehydrogenase); Potency, µM (highest dose often 57.1 µM), inactives show at the top dose activity change, negative = inhibition, actives largely listed as inhibitors; 1.6% of 230,000 active; AID 2147;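 also: 0% = wells with enzyme and -100% = buffer wells without enzyme; nearly all actives have a fitted effect of over 50% in size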
Target sequence (B2RXH2 1-337 limits assumed): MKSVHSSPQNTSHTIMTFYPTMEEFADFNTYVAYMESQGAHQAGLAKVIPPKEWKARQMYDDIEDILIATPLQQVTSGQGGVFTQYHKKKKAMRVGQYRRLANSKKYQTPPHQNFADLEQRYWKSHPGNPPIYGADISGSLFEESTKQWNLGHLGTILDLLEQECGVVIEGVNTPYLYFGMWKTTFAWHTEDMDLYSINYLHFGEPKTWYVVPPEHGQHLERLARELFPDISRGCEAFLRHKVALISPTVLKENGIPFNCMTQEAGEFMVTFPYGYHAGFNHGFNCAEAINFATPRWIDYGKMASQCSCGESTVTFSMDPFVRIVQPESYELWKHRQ
ALDH1A1 block = inhibitors of human aldehyde dehydrogenase 1A1; P00352; Purified ALDH1A1, NADH fluorescence, propionaldehyde substrate; Potency, µM (highest dose often 75.3 µM), for the others: top-dose activity, negative = inhibition, hits mostly inhibitors; 7.3% of 220,000 active; AID 1030;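 also: plate controls were no enzyme wells and a reference inhibitor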
HPGD block = inhibitors of human 15-hydroxyprostaglandin dehydrogenase (HPGD) | purified HPGD, NADH fluorescence kinetic, PGE2 substrate | Potency, µM, for inactives: at the top dose activity change, negative = inhibition, hits mostly inhibitors | 4.3% of 150,000 active; also: % is scaled to controls: 0 for no effect and ±100 for the full control effect
Target sequence (P15428 whole entry, looked up): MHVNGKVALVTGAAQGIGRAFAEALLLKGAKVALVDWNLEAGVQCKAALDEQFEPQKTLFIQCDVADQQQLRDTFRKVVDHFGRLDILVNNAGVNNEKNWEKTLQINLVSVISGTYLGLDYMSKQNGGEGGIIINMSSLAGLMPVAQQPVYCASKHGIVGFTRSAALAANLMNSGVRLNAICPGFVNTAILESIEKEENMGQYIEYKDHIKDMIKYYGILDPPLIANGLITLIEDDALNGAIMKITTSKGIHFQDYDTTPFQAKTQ
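20 nM HPGD preincubated 15 min at room temperature with compound in 50 mM Tris-HCl pH 8, 0.01% Tween 20. Started with 1 mM NAD+ and 30 uM prostaglandin E2; NADH fluorescence (360/450 nm) read 5 times over 30-s intervals, last minus first.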
HTT ATP protect = Huntington cell model cytoprotection by ATP luminescence | PC12 HTT-Q103 induced, cytoprotection, ATP luminescence, 40 h | Potency, µM (titrated, usually from 56.4 µM), without a hit: cytoprotection (ATP increase), usual class: activators | 0.14% of 230,000 active; active = well fitted curve in the direction sought with a large enough effect; inconclusive = small, poorly fitted or top-dose-only effect, or another doubt; inactive = no such curve, though single readings can be large; an effect the other way counts as inactive or inconclusive; also: % of control where 0% means no effect; nearly all actives have a fitted effect of over 45% in size
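ATP quantification (ATPlite) reports survival of PC12 cells in which tebufenozide, 100 nM final, switches on Htt exon 1 with 103 glutamines linked to GFP; compounds are titrated.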
An asterisk follows results filed as active; ? = inconclusive; / = no result given; [ ] = remark or other dose. Unless noted, calls follow the shape of the dose curve; as a rule, active = well fitted inhibition curve with a large enough effect (not every such curve was filed as active); inconclusive = small, poorly fitted or top-dose-only effect, or another doubt; inactive = no such curve, though single readings can be large or run the other way. Potency is read from the fitted curve at half-maximal effect.

SMILES	LMNA splice mod	HTT aggregate	JMJD2E inh	ALDH1A1 block	HPGD block	HTT ATP protect
O=C(NC(=S)N(CCCCO)C1CCCCC1)c1sc2ccccc2c1Cl	10%	-30%	4%	?	-8%	-24%
Cn1ccnc1SCC(=O)Nc1sccc1C#N	2%	2%	5%	25µM*	-15%	-6%[10 µM]
O=C(O)C1CC(=O)N(c2ccc(OCc3ccccc3Cl)cc2)C1 (stereo unspecified)	-12%	1%	9%	-4%	-11%	-11%
CC(=O)N1CCN(c2ccc(Oc3ncnc4sccc34)cc2)CC1	-11%	18µM*	7%	16%	-1%	27%[10 µM]
CC(=O)C(=Cc1ccc(O)cc1)C(C)=O	-5%[46 µM]	-5%[9.22 µM]	?	7.1µM*	/	6%[10 µM]
COC(=O)CSc1n[nH]c(-c2ccncc2)n1	-5%	3%	-11%	-2%	-12%	-10%
O=C(NCc1cccs1)c1ccccc1F	8%	10%	8%	-2%	20µM*	-1%[10 µM]
COC(=O)[C@H](C)NC(=O)NCc1ccco1	3%	8%	-6%	?	-2%	6%
Nc1ccc(Sc2ccc([N+](=O)[O-])cc2)cc1	/	2%	-1%	-7%	/	-47%
NC(=O)C1CCN(C(=O)c2cc3n(n2)C(C(F)(F)F)CC(c2ccco2)N3)CC1 (stereo unspecified)	-6%	-17%	?	12µM*	-11%	-5%
CN(NS(=O)(=O)c1ccc(Cl)cc1)c1nc(C(F)(F)F)nc2ccccc12	?	10µM*	3%	20%	/	-56%
O=C(N/N=C/c1ccc(O)cc1)c1cc[n+](Cc2ccccc2)cc1	-15%	8%	-1%	?	-15%	21%[10 µM]
CO/N=C(/C)CCC(=O)OC[C@@H]1O[C@H](c2ccccc2)C=C[C@@H]1Oc1ccc(OC)cc1	/	/	/	-1%[13.5 µM]	/	-12%[10 µM]
CN1C(=O)c2cccc3c(S(=O)(=O)NCc4ccco4)ccc1c23	?	-3%	?	14µM*	-16%	-1%[10 µM]
CCOC(=O)C1(Cc2cccc(F)c2)CCN(C(=O)Cn2cnnn2)CC1	/	1%[9.22 µM]	-18%	/	/	6%[10 µM]
COc1ccc2c(c1)C(=O)[C@H](OC(=O)NCCOc1ccccc1)[C@@H](c1ccc(OC)c(Br)c1)O2	/	/	?	?	-28%	-10%
Cc1cccc(N2CCN(C(=O)CCS(=O)(=O)c3ccc(Br)cc3)CC2C)c1 (stereo unspecified)	/	-16%	-17%	0%	/	?
COC(=O)c1cn(NC(=O)c2cnccn2)c(=O)c2ccccc12	?	8.9µM*	?	4%	-4%	-44%
Cc1cc2cc(CNC(=O)CCC(=O)O)ccc2n1C	?	-9%	?	?	/	-16%
CC1=NN(c2ccccc2)C(=O)C1C=Nc1ccccc1O (stereo unspecified)	/	-21%[9.22 µM]	32µM*	?	/	-36%[10 µM]
O=C1CCSc2ccc(S(=O)(=O)Nc3cccc(C(F)(F)F)c3)cc2N1	-6%[46 µM]	/	/	/	/	/
CC(C)CC(c1nnnn1C1CCCCC1)N1CCN(c2ncccn2)CC1 (stereo unspecified)	?	30%	-8%	?	-14%	1%
CCc1ccccc1NC(=S)N(Cc1ccc(C(=O)O)cc1)Cc1ccc(OC)c(OC)c1	/	8%	-2%	-9%	/	-67%
Cc1nn(Cc2ccccc2)c(C)c1/C=N/NC(=O)c1ccccc1O	/	17%[9.22 µM]	?	/	/	23%[10 µM]
O=C(Nc1ccc2c(c1)OCO2)c1cccc(S(=O)(=O)N2CCCC2)c1	-12%	-20%	-3%	?	-1%	-6%[10 µM]
SMILES	LMNA splice mod	HTT aggregate	JMJD2E inh	ALDH1A1 block	HPGD block	HTT ATP protect
C=CCNC(=S)Nc1nc2c(cc1C(=O)OCC)COC(C)(C)C2	/	6%[9.22 µM]	?	/	/	11%[10 µM]
CCCCNC(=O)Cc1ccc(C)cc1	-8%	-4%	10%	2%	?	10%[10 µM]
Cc1ccc2oc(=O)n(CC(=O)OCCC(C)C)c2c1	/	-3%[9.22 µM]	4%	/	/	9%[10 µM]
Cc1ccc(CNC(=O)CSc2c3c(nc4ccc(Cl)cc24)CCCC3)o1	?	-71%	-19%	8.9µM*	-28%	?
Cc1ccc2sc(N(CCCN(C)C)C(=O)CN3C(=O)c4ccccc4C3=O)nc2c1C	/	-19%	-1%	-10%	/	-8%
O=C(Nc1cccc2[nH]ncc12)c1ccc(F)cc1	?	5µM*	19%	5%	?	-15%
C#CCNC(=O)C1=C[C@H](c2ccc3c(c2)OCO3)C[C@H](OCc2ccc(CO)cc2)O1	/	5%[9.22 µM]	-27%	28µM*	/	16%[10 µM]
COC(=O)c1ccccc1NS(=O)(=O)c1cc2c(cc1C)N(C)CCO2	-27%[46 µM]	/	/	/	/	/
COC(=O)N(/C=C/c1ccc(OC)cc1)CCc1ccc(OC)c(OC)c1	/	/	/	1%[13.5 µM]	/	-12%[10 µM]
CCOC(=O)c1c(NC(=O)C(C)Sc2cn(C)c3ccccc23)sc2c1CCC2 (stereo unspecified)	9%	4%	0%	25µM*	-12%	/
Cc1c(C(=O)Nc2ccc(-c3nnc4n3CCCCC4)cc2)oc2c1ccc1ccccc12	?	9%	?	-12%	?	-20%[10 µM]
COCCn1c(SCC(=O)c2ccc(F)cc2)nnc1C(C)C	9%	7%	?	13µM*	-21%	-5%[10 µM]
CN(C)C(=O)c1ccc(-c2nccc(NCc3cccnc3)n2)cc1	8%	/	5%	2%	14µM*	-17%
CCN(CC)S(=O)(=O)c1ccc(NS(=O)(=O)c2ccc(O)c([N+](=O)[O-])c2)cc1	-8%	7%	7%	5µM*	35µM*	5%[10 µM]
COc1ccc(OCC(=O)Nc2ccc(C)cc2)cc1	-6%	-10%	-1%	5%	16µM*	-11%
O=S(=O)(O)c1ccc(-c2nnc(-c3ccccn3)nc2-c2ccc(S(=O)(=O)O)o2)o1	/	/	/	?	-5%	8%[10 µM]
CCOC(=O)N1CCN(S(=O)(=O)c2ccc(C(=O)NNc3nc4cc(C)cc(C)c4s3)cc2)CC1	?	?	25µM*	-9%	-14%	/
CC(C)c1ccc(NC(=S)Nc2ccc3cn[nH]c3c2)cc1	0%[46 µM]	-16%	?	19µM*	/	-14%
Cc1cccc(N2CCN(C(=O)Cn3ncc4c([nH]c5ccccc54)c3=O)CC2C)c1 (stereo unspecified)	19%[46 µM]	/	/	/	/	/
CCNC(=O)c1ccc2nc(CCc3ccccc3)oc2c1	0%[46 µM]	/	/	/	/	/
